Where “and” joins values, the source holds several entries; their conditions need not be identical. Equal values may be shown once. Results filed as inconclusive are left out. Entries that show only a call come without a potency. Calls of active or inactive are those of the source. Unless noted, calls follow the shape of the dose curve; as a rule, active = well fitted curve in the direction sought with a large enough effect; inconclusive = small, poorly fitted or top-dose-only effect, or another doubt; inactive = no such curve, though single readings can be large; an effect the other way counts as inactive or inconclusive. Where a SMILES comes first, the peptide text is derived from it.
Tests used:
[1] = tested on: Zika virus NS2B-NS3 protease; test: Primary screen GU AMC qHTS for Zika virus inhibitors (AID 1347154); also: nearly all actives have a fitted effect of over 70% in size; also: potency is read from the fitted curve at half-maximal effect
How it was run: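 Unlinked Zika NS2B hydrophilic domain–NS3 protease complex at 25 nM in 10 mM Tris-HCl pH 8.0, 0.01% Tween 20, with an AMC peptide substrate. Fluorescence change (340/450 nm) over 15 min at room temperature, normalized to controls, fitted to 4-parameter Hill.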

[2] = Primary qHTS for small molecule stabilizers of the endoplasmic reticulum resident proteome: Secreted ER Calcium Modulated Protein (SERCaMP) assay (AID 1508630)
How it was run: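 GLuc-SERCaMP-expressing SH-SY5Y cells, pretreated 16 h with compound, are challenged with thapsigargin to empty ER calcium stores; after 4 h, coelenterazine is added directly to the medium and luminescence is imaged.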

[3] = biological target: Lysosomal acid glucosylceramidase (Homo sapiens) (UniProt P04062); test: Glucocerebrosidase-p2 (AID 348; in the data active = potency below about 10 µM; also: potency is read from the fitted curve at half-maximal effect); conditions: purified GBA, blue fluorogenic substrate, 40 min
Sequence of Lysosomal acid glucosylceramidase (Homo sapiens) (P04062 whole entry, looked up): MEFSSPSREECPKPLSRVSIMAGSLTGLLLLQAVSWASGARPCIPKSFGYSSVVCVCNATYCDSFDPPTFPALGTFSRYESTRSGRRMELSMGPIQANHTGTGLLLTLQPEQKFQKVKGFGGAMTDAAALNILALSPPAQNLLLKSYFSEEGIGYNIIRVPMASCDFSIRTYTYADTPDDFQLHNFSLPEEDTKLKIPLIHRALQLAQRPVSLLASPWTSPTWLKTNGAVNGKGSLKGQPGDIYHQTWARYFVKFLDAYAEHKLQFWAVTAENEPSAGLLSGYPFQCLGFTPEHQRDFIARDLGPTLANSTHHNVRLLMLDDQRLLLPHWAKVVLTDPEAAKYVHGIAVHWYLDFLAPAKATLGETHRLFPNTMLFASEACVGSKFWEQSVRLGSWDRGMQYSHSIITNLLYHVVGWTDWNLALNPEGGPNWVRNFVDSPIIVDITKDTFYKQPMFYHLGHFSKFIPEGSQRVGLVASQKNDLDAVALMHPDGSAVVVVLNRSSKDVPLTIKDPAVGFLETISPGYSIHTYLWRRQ
How it was run: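 Compounds titrated from 0.6 nM upwards against 0.2 nM enzyme in pH 5.9 citric acid/KH2PO4, taurocholate, tween-20; blue fluorogenic substrate 80 uM, 40 min room temperature, stopped and read Ex 365/Em 440 for AC50.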

[4] = AP1 Signaling Pathway (AID 357; active = well fitted curve in either direction with a large enough effect, not every such curve was filed as active)
How it was run: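 AP-1-bla ME-180 cells with beta-lactamase reporter under AP-1 response element, stimulated with EC50 EGF; compounds titrated, 5 hours at 37 degrees Celsius. CCF4 read at 460/530 nm ratio; positive and negative modulators judged by AC50.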

[5] = NFAT Signaling Pathway (AID 444; active = well fitted curve in either direction with a large enough effect, not every such curve was filed as active;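 also: carbachol stimulus at about its EC50 of 1 µM final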); conditions: Jurkat NFAT-bla M1, carbachol, beta-lactamase ratio, 5 h; at 7.69 µM (top of the series)
How it was run: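 Jurkat cells with NFAT-driven β-lactamase reporter and co-expressed M1 receptor, stimulated with carbachol (final 1 uM, ~EC50), compound titration, 5 h at 37 °C. CCF4 loaded 1 h at RT; 460/530 nm ratio gave %activity and AC50.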

[6] = biological target: Glucocorticoid receptor (Homo sapiens) (UniProt P04150); test: GR-GFP Redistribution (AID 450;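 active = compounds whose dose series gives a full or clear partial fitted curve of increased nuclear translocation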; also: potency is read from the fitted curve at half-maximal effect); conditions: U2OS GR-GFP nuclear translocation, laser cytometry, 2 h
Sequence of Glucocorticoid receptor (Homo sapiens) (P04150 whole entry, looked up, the tested form may be a part): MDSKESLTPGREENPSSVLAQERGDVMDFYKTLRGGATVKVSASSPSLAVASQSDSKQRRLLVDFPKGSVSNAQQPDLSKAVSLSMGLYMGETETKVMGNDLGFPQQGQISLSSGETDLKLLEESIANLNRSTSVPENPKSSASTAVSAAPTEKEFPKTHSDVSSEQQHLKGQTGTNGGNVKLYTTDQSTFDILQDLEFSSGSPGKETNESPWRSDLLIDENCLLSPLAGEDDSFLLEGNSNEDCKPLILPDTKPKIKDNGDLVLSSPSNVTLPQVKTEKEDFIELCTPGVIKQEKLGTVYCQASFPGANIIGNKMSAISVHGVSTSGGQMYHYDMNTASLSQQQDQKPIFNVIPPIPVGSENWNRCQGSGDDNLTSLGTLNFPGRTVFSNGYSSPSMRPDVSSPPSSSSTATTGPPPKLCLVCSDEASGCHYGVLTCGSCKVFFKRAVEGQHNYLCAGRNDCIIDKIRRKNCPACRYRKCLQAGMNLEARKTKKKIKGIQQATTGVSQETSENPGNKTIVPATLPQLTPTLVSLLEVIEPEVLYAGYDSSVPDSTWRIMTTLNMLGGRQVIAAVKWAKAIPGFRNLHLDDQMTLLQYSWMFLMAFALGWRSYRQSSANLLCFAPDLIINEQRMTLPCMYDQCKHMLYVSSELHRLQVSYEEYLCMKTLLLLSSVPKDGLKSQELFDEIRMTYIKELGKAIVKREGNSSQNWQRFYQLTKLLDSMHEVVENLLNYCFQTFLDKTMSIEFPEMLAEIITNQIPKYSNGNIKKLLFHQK

[7] = biological target: Glucocorticoid receptor (Homo sapiens) (UniProt P04150); test: GR-EFC Redistribution (AID 451; calls by dose curve; also: potency is read from the fitted curve at half-maximal effect); conditions: CHO-K1 GR-EFC translocation, beta-gal luminescence, 2 h
How it was run: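 CHO-K1 cells expressing nuclear EA and GR-ED fragments of b-gal; compounds titrated up to 46 uM final, 2 h at 37 C. GR nuclear translocation read as complemented b-gal luminescence after 1 h RT detection.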

[8] = biological target: Mitogen-activated protein kinase 10 (Mus musculus) (UniProt Q61831); test: JNK3 AlphaScreen Assay (AID 530; active = well fitted curve in either direction with a large enough effect, not every such curve was filed as active;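 also: kinase came from lysate of stimulated human HepG2 cells; signal reports phosphorylation of biotinylated GST-cJun 1-79 at Ser73 with 10 µM ATP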)
How it was run: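 Pre-activated (IL-1β/TNFα) JNK3 in HepG2 lysates phosphorylates biotin-GST-cJun(1-79), 10 uM ATP; anti-phospho-cJun(Ser73) AlphaScreen read at room temperature, pH 7.6 Tris buffer. Compounds pre-incubated 15 min as titrations.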

[9] = biological target: 3',5'-cyclic-AMP phosphodiesterase 4B (Homo sapiens) (UniProt Q07343); test: qHTS Assay for Inhibitors of PDE-IV (AID 607; active = well fitted activation curve with a large enough effect in the main read-out, with a control signal flat, not every such curve was filed as active)
Sequence of 3',5'-cyclic-AMP phosphodiesterase 4B (Homo sapiens) (Q07343 whole entry, looked up): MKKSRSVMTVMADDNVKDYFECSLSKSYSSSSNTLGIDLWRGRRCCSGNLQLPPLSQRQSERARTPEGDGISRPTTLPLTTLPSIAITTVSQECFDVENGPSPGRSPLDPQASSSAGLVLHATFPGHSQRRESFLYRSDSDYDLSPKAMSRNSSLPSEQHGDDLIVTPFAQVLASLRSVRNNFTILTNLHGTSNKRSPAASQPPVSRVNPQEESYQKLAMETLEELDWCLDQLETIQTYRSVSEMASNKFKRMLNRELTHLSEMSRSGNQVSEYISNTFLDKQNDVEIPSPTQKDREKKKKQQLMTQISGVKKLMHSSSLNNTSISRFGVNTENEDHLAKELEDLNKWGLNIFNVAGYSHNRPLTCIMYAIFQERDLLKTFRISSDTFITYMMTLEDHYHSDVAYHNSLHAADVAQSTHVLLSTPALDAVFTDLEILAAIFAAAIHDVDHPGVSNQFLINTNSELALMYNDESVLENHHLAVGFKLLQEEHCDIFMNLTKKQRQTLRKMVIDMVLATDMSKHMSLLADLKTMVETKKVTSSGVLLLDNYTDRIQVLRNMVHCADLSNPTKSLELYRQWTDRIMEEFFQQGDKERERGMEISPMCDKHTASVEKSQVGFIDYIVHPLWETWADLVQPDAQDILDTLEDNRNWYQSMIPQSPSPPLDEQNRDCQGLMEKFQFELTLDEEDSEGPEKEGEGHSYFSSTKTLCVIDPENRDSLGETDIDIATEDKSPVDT
How it was run: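 ACTOne HEK293 cells carry a modified cAMP-gated CNG channel and express endogenous PDE4; plated 1000 cells/well, compounds up to 22.9 uM final. Membrane-potential dye fluorescence (ex 535/em 590) was read; parental cells received 10 uM forskolin + 100 uM RO 20-1724.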

[10] = qHTS Assay for Lipid Storage Modulators (AID 1519; calls by dose curve); conditions: Drosophila S3 cells, BODIPY lipid droplet/cell ratio, laser cytometry, cells loaded with oleic acid
How it was run: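 Cells seeded at 5,000 per well were treated with compounds over a concentration series and loaded with oleic acid (400 uM, as added). Lipid droplet fluorescence (488 nm excitation, 500-530 nm channel) was read by laser-scanning cytometry and normalized to 20 uM Triacsin C.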

[11] = biological target: DNA dC->dU-editing enzyme APOBEC-3G (Homo sapiens) (UniProt Q9HC16); test: qHTS for inhibitors of Vif-A3G interactions: Validation (AID 588379)
Sequence of DNA dC->dU-editing enzyme APOBEC-3G (Homo sapiens) (Q9HC16 whole entry, looked up): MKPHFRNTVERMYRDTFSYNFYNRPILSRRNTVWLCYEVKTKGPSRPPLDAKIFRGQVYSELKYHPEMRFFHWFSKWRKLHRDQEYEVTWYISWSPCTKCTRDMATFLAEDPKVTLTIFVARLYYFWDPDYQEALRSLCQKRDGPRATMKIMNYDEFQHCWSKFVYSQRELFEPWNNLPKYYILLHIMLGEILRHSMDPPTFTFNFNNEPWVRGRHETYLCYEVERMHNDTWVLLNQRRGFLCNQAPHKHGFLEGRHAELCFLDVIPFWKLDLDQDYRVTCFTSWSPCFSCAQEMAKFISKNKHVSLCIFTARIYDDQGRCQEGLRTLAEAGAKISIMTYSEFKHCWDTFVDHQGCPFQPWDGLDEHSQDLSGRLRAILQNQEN
How it was run: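 HeLa cells stably expressing Vif and A3G-eYFP, 700 cells/well, incubated overnight at 37 deg C, then exposed to compound overnight at 37 deg C. Inhibition of Vif-mediated degradation read as increased yellow fluorescence (Ex 488/Em 500-530) by laser-scanning cytometry.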

C[C@]12CC[C@H]3[C@@H](C[C@H](F)C4=CC(=O)CC[C@@]43C)[C@@H]1CC[C@@H]2O
Potency [1]: inactive | Potency [2]: inactive

N#CC(C#N)=Cc1cc(O)c(O)c([N+](=O)[O-])c1
Potency [1]: inactive | Potency [2]: inactive

CN(CC(=O)N[C@H](CO)Cc1ccccc1)C(=O)[C@H](CCS(C)=O)NC(=O)[C@@H](N)Cc1ccc(O)cc1 (some centres undefined) (HELM PEPTIDE1{Y.[CS(=O)CC[C@H](N[*:1])C(=O)[*:2]].[Sar].[OC[C@H](Cc1ccccc1)N[*:1]]}$$$$V2.0)
activity change, negative = inhibition [1]: 16.9% [at 6.83 µM] (inactive) | activity change, negative = inhibition [2]: -13.2% [at 3.88 µM] (inactive)

CCOc1cncc(/C=C/CCNC)c1
Potency [1]: inactive | Potency [2]: inactive

O=C(NC1CCCCC1)c1cn(CCN2CCOCC2)c2cc(Cl)ccc2c1=O
Potency [1]: inactive | Potency [2]: inactive

O=C(O)C1CN(CP(=O)(O)O)CCN1 (centres undefined)
Potency [1]: inactive | Potency [2]: inactive

CC1=C2CC3C(CC=C4C[C@@H](O)CC[C@@]43C)[C@@H]2CC[C@]12O[C@@H]1C[C@H](C)CN[C@H]1[C@H]2C (some centres undefined)
Potency [1]: inactive | Potency [2]: inactive

CCCCCCCCCCCCCCCCOC[C@@H](COP(=O)([O-])OCC[N+](C)(C)C)OC(C)=O
activity change, negative = inhibition [1]: 5.71% [at 6.83 µM] (inactive) | activity change, negative = inhibition [2]: -29.1% [at 3.88 µM] (inactive)

CC(Cc1cccc(C(F)(F)F)c1)NCCCc1ccccc1 (centres undefined)
Potency [1]: inactive | Potency [2]: inactive

COc1ccc2c(c1O)-c1cc(O)cc3c1[C@@H](C2)N(C)CC3
Potency [1]: 29.9 µM (active) | Potency [2]: inactive

O=C1CSC(c2ccccc2Cl)c2cc(Cl)ccc2N1 (centres undefined)
Potency [1]: inactive | Potency [2]: inactive

COC[C@H]([C@@H](O)[C@@H](O)C(=O)NCC[C@@H](C)c1nc(/C=C/C[C@H]2OC3(C[C@H](O)[C@H]2C)OC([C@@H](C[C@@H](O)[C@@H](C)[C@@H](O)[C@@H](C)/C=C(C)/C(C)=C/C=C/C(C)=C\C#N)OC)[C@@H](OP(=O)(O)O)C3(C)C)co1)N(C)C (some centres undefined)
activity change, negative = inhibition [1]: 9.25% [at 4.99 µM] (inactive) | activity change, negative = inhibition [2]: 257% [at 1.51 µM] (inactive)

N[C@@H](CCP(=O)(O)O)C(=O)O
Potency [3]: > 11.4 µM (inactive) | activity change, negative = inhibition [4]: 9.69% [at 7.69 µM] (inactive) | activity change, negative = inhibition [5]: 3.73% (inactive) | Potency [6]: > 46 µM (inactive) | Potency [7]: > 46 µM (inactive) and > 9.22 µM (inactive) | outcome [8]: inactive | Potency [9]: inactive | activity change, negative = inhibition ([10]; at 57.5 µM (top of the series)): -1.66% (inactive) | max response ([10]; measured here: cell count channel max response): -5.2% | max response ([10]; measured here: lipid channel max response): -9.13% | Potency [11]: inactive | Potency [1]: inactive | Potency [2]: inactive

Nc1ncnc2c1ncn2[C@@H]1O[C@H](COP(=O)(O)CP(=O)(O)O)[C@@H](O)[C@H]1O
Potency [1]: inactive | Potency [2]: inactive

— PubChem BioAssay (NCATS)
